Measured values from PubChem BioAssay (NCATS).
Results filed as inconclusive are left out. Entries that show only a call come without a potency. Active and inactive are the calls of the source. Calls follow the shape of the dose curve; as a rule, active = well fitted inhibition curve with a large enough effect; inconclusive = small, poorly fitted or top-dose-only effect; inactive = flat fitted curve, though single readings scatter.

molecular target: Dual specificity protein kinase CLK4 (Homo sapiens) (UniProt Q9HAZ1); assay: qHTS Assay for Inhibitors of CDC-like Kinase 4 (Kinase-Glo Assay) (AID 1770); conditions: recombinant Clk4, Kinase-Glo ATP depletion luminescence; series mostly up to 66.7 µM; also: nearly all actives have a fitted effect of over 65% in size
Protocol: NIH Molecular Libraries Probe Production Centers Network [MLPCN] NIH Chemical Genomics Center [NCGC] MLPCN Grant: 1R03MH084827-01 Assay Submitter (PI): Tom Misteli NCGC Assay Overview: Clk4 (Invitrogen, cat# PV3839) was assayed using ATP and the RS repeat peptide (AnaSpec cat # 61722) as substrates. Following the Clk4 reaction, the remaining ATP levels were detected using Promega Kinase-Glo technology wherein the remaining ATP from the kinase reaction is detected using Ultra-Glo luciferase and D-luciferin which generates a bioluminescence signal from the ATP. The positive control for the assay was TG003 (Sigma-Aldrich, cat# 300801-52-9) which has been described as an inhibitor of Clk 4[1].
NCGC Assay Protocol Summary: Two uL/well of substrate-buffer solution (100 uM RS peptide, 1 uM ATP, 25 mM Tris pH7.5, 10 mM MgCl2, 0.5 mM EGTA, 2.5 mM DTT, 0.01% Triton X-100 final concentration) was dispensed into 1536-well, assay plates (Greiner, solid white medium-binding plates) with Aurora Discovery BioRAPTR Flying Reagent Dispenser (FRD; Beckton-Dickenson). Using a Kalypsys pin tool equipped with a 1536-pin tool, 23 nL of compound solution was transferred to the assay plate. One uL/ well Clk4-buffer solution (25 nM Clk4, 25 mM Tris pH 7.5, 10 mM MgCl2, 0.5 mM EGTA, 2.5 mM DTT, 0.01% Triton X-100, final concentrations) was then added using the FRD yielding a total kinase reaction volume of 3 uL/ well. After 4.5 hours of room temperature incubation, 3 uL Kinase-Glo reagent was added for a final assay volume of 6 uL/ well. Luminescence was detected with the ViewLux plate reader (Perkin Elmer, Waltham, MA) after 5 min incubation using a 5 second exposure time and 2x binning.
Potency is read from the fitted curve at half-maximal effect.

Sequence of Dual specificity protein kinase CLK4 (Homo sapiens) (Q9HAZ1 whole entry, looked up): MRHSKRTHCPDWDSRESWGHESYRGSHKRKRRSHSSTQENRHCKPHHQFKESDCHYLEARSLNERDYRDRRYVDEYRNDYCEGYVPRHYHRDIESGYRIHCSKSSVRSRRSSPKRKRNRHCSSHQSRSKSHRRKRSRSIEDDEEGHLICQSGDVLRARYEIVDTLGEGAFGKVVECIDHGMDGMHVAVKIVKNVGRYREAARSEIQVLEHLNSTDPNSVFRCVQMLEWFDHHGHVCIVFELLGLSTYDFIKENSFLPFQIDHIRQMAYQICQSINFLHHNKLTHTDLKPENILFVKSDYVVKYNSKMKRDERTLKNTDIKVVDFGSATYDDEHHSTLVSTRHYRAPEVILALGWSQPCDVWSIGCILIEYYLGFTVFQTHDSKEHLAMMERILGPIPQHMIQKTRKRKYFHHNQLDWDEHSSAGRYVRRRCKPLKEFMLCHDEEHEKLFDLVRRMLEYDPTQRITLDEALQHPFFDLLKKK

SMILES	Potency
COc1ccccc1CNc1cc(-c2cccnc2)ncn1	25.1 µM (active)
COCCn1c(=O)c(CCc2ccccc2)nc2cnc(N(C)C)nc21	inactive
COc1ncc2nc(CCc3ccccc3)c(=O)n(-c3ccccc3)c2n1	inactive
COc1ccc2[nH]cc(CCNc3ncncc3-c3ccccc3OC)c2c1	8.91 µM (active)
COc1ccc(Oc2ncc3nc(-c4ccccc4)c(=O)n(C[C@H]4CCCO4)c3n2)cc1	inactive
c1ccc2c(NCCN3CCOCC3)nc(-c3ccoc3)nc2c1	inactive
COc1cccc(-c2nc(NCCN3CCOCC3)c3ccccc3n2)c1	15.8 µM (active)
COc1ccccc1CNc1ncncc1-c1ccccc1C(F)(F)F	inactive
CN1CCN(c2ncnc3ccc(-c4cccc(C#N)c4)cc23)CC1	15.8 µM (active)
COc1ccc2[nH]cc(CCNc3ncnc4ccc(-c5ccccc5OC)cc34)c2c1	25.1 µM (active)
COc1ccccc1-c1nc(Nc2ccncc2)c2ccccc2n1	14.1 µM (active)
COc1ccc(-n2c(=O)c(-c3cccs3)nc3cnc(N4CCN(C)CC4)nc32)cc1	inactive
COc1ccccc1CNc1ncnc2ccc(-c3ccc(C(=O)N(C)C)cc3)cc12	inactive
CN1CCN(c2ncc3nc(-c4ccccc4)c(=O)n(Cc4cccs4)c3n2)CC1	inactive
O=c1c(CCc2ccccc2)nc2cnc(N3CCNCC3)nc2n1Cc1cccs1	inactive
COCCNc1ncnc2ccc(-c3ccccc3OC)cc12	15.8 µM (active)
COCCn1c(=O)c(-c2ccc(F)cc2)nc2cnc(Nc3cccc(OC)c3)nc21	inactive
Cc1cnc(CNc2ncnc3ccc(-c4ccccc4C)cc23)cn1	28.2 µM (active)
COc1ncc2nc(-c3ccccc3)c(=O)n(CCc3ccccc3)c2n1	inactive
COc1ccccc1-c1nccc(N2CCN(C)CC2)n1	inactive

SMILES	Potency
CN1CCN(c2ncc3nc(-c4cn(C)c5ccccc45)c(=O)n(CCC#N)c3n2)CC1	inactive
CN1CCN(c2ncc3nc(-c4cccs4)c(=O)n(CCc4ccccc4)c3n2)CC1	inactive
CCNc1ncc2nc(-c3ccccc3)c(=O)n(CCC#N)c2n1	inactive
CN(C)C(=O)c1ccc(-c2nc(N3CCOCC3)c3ccccc3n2)cc1	inactive
COCCn1c(=O)c(CCc2ccccc2)nc2cnc(Oc3ccccc3)nc21	inactive
COc1ccccc1CNc1ccnc(-c2cccc(NS(C)(=O)=O)c2)n1	28.2 µM (active)
COc1ncc2nc(-c3cccs3)c(=O)n(CCC#N)c2n1	inactive
O=c1c(-c2ccccc2)nc2cncnc2n1Cc1ccccc1	inactive
COc1ccc(Oc2ncc3nc(-c4cc(F)cc(F)c4)c(=O)n(C4CC4)c3n2)cc1	inactive
COc1ccc2[nH]cc(CCNc3ncnc4ccc(-c5ccoc5)cc34)c2c1	0.794 µM (active)
CN(C)C(=O)c1ccc(-c2cc(NCc3ccccc3)ncn2)cc1	25.1 µM (active)
c1ccc2c(NCCN3CCOCC3)nc(-c3ccc4c(c3)OCO4)nc2c1	inactive
Clc1ccccc1-c1ccc2ncnc(NCCN3CCOCC3)c2c1	28.2 µM (active)
Cn1c(=O)c(-c2ccccc2)nc2cnc(N3CCOCC3)nc21	inactive
COc1cccc(-c2nc(N(C)C)c3ccccc3n2)c1	11.2 µM (active)
COc1ccccc1CNc1ncnc2ccc(-c3cccc(NS(C)(=O)=O)c3)cc12	11.2 µM (active)
COc1ccccc1-c1nc(N2CCN(C)CC2)c2ccccc2n1	inactive
CN(C)c1nc(-c2ccc3c(c2)OCO3)nc2ccccc12	inactive
COc1ccc2[nH]cc(CCNc3cc(-c4cccc(C#N)c4)ncn3)c2c1	25.1 µM (active)
Cc1noc(C)c1-c1nc(N2CCN(C)CC2)c2ccccc2n1	15.8 µM (active)
